Laboratory results reported in article PMC7862700, “An all-to-all approach to the identification of sequence-specific readers for epigenetic DNA modifications on cytosine”.

Columns and labels:
Test in all cases: DAPPL (digital affinity profiling via proximity ligation, sequencing); 10 mM Tris-HCl pH 7.5, 50 mM NaCl, 1 mM DTT, 4% glycerol, room temperature, 30 min; GST-TFs on glutathione beads, 16-mer random dsDNA library, 0.1% formaldehyde crosslink after washing; high values mean tight binding
Conditions in all cases: protein: recombinant; tags: N-terminal GST; dsDNA, one strand shown
[1] = molecular target: T1, FLI1 (Homo sapiens, UniProt Q01543 1-452)
T1 sequence: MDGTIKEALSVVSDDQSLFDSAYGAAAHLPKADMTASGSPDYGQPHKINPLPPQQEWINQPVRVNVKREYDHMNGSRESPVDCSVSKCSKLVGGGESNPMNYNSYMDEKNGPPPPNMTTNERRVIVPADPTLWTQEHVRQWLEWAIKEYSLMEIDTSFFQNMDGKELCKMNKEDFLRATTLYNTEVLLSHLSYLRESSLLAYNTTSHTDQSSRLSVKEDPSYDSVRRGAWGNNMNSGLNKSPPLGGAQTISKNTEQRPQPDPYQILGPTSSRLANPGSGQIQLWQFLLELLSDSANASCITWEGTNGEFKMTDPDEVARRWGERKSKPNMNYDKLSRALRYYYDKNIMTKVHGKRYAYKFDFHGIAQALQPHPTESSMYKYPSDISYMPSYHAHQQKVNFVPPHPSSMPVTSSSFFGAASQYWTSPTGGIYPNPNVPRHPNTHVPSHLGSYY
Method in brief: (§1)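 Beads coated with glutathione captured GST-fused human transcription factors that had been expressed in yeast, and the factors were then given DNA barcodes and pooled with a tag-only sample. The pools were incubated with 200 nmole of a random double-stranded 16-mer DNA library in Tris/NaCl/DTT/glycerol buffer for 30 min at room temperature, washed, crosslinked with 0.1% formaldehyde and proximity-ligated with BsaI/T4 ligase at 37 °C for 1 h. PCR amplification and Illumina NextSeq500 sequencing came last. Binding signal is each hexamer's read frequency for a factor divided by its frequency for the tag-only sample.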

[2] = molecular target: T2, ELK1 (Homo sapiens, UniProt P19419 1-428)
T2 sequence: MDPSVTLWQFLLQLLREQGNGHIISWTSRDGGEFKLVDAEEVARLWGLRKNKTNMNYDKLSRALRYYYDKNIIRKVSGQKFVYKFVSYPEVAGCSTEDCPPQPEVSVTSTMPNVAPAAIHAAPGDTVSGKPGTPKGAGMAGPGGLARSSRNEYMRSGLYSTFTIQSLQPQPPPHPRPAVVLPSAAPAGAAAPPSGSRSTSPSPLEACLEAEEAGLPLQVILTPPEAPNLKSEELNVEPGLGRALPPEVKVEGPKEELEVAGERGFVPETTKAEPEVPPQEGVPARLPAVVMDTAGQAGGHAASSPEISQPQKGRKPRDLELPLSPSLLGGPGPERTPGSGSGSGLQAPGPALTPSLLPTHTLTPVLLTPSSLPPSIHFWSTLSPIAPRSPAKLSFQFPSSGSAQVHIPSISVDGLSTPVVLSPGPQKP
Method in brief: as §1

[3] = molecular target: T3, GABPA (Homo sapiens, UniProt Q06546 1-454)
T3 sequence: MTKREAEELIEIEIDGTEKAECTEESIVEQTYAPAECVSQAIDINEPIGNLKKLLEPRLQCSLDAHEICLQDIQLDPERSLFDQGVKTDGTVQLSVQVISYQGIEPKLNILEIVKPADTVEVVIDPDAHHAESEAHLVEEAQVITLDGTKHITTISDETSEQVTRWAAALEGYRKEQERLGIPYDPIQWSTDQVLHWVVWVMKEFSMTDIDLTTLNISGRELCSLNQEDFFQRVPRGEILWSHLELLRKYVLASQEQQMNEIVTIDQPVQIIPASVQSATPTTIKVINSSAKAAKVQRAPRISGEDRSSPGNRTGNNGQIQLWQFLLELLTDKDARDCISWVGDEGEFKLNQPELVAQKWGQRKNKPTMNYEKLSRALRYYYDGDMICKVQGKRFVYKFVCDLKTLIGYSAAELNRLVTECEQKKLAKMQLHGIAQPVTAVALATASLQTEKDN
Method in brief: as §1

[4] = molecular target: T4, ERG (Homo sapiens, UniProt P11308 1-479)
T4 sequence: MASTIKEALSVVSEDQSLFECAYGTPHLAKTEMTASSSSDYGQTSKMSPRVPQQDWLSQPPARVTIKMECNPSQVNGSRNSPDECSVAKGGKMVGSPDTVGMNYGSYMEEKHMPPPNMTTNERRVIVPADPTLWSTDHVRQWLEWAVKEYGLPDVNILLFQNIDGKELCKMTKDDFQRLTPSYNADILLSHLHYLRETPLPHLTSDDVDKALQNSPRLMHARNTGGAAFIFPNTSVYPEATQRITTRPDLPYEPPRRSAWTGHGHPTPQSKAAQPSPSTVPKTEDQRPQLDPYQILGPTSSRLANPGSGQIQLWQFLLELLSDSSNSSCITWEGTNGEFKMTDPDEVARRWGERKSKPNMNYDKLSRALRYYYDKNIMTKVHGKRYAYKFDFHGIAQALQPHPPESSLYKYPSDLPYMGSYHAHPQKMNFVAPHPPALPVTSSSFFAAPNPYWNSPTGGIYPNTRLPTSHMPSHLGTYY
Method in brief: as §1

[5] = molecular target: ELF1 (Homo sapiens, UniProt P32519 1-619)
ELF1, sequence (P32519 whole entry): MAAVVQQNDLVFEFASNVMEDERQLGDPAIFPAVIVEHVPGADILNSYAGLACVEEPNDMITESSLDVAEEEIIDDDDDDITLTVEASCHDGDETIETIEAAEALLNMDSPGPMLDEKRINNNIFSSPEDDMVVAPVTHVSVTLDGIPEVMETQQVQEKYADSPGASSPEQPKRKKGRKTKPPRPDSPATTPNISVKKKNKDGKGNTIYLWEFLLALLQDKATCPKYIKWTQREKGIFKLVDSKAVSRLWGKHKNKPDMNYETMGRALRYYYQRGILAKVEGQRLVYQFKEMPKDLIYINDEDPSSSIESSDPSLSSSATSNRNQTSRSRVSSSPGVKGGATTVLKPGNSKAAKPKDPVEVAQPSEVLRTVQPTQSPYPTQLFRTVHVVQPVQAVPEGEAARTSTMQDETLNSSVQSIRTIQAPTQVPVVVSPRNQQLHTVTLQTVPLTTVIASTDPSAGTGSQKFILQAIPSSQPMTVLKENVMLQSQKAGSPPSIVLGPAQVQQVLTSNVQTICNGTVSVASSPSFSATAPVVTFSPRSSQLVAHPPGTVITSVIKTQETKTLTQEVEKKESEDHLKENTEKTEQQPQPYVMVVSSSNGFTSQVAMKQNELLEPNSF
Method in brief: as §1

[6] = molecular target: T5, EHF (Homo sapiens, UniProt Q9NZC4 1-300)
T5 sequence: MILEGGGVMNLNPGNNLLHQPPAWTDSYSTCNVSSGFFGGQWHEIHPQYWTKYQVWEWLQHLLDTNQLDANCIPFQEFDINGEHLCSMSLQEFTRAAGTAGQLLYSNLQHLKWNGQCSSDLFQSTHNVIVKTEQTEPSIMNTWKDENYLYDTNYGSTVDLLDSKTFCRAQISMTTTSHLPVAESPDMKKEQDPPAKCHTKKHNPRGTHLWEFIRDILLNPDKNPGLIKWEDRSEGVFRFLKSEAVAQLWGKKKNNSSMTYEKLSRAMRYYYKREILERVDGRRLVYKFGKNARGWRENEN
Method in brief: as §1

[7] = molecular target: SPI1 (Homo sapiens, UniProt P17947 1-270)
Method in brief: as §1

[8] = molecular target: SPIB (Homo sapiens, UniProt Q01892 1-262)
SPIB, sequence (Q01892 whole entry): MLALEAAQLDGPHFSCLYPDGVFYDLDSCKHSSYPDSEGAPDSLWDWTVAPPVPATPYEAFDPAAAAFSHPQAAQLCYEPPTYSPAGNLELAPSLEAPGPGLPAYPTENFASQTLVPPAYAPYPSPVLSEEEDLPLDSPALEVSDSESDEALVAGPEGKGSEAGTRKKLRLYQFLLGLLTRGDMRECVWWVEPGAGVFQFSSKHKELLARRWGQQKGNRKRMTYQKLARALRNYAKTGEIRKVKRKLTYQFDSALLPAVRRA
Method in brief: as §1

[9] = molecular target: T6, ELK3 (Homo sapiens, UniProt P41970 1-407)
T6 sequence: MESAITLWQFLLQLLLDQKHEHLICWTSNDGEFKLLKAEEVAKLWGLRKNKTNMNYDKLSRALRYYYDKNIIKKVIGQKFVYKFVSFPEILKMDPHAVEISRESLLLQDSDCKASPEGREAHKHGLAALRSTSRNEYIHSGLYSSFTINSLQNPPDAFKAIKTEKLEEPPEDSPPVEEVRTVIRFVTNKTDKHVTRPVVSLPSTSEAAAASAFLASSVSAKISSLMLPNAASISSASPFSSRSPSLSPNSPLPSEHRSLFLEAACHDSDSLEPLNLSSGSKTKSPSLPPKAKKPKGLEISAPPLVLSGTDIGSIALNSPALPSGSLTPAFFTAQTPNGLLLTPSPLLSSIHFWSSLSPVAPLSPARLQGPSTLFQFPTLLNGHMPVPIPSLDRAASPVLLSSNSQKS
Method in brief: as §1

For ATGGAT, the binding signal [1] was 1.06 fold enrichment (6-mer frequency, TF over GST control), the binding signal [2] was 1.11 fold enrichment (6-mer frequency, TF over GST control) and the binding signal [3] was 1.18 fold enrichment (6-mer frequency, TF over GST control). For the same sequence, the binding signal [4] was 1.08 fold enrichment (6-mer frequency, TF over GST control), the binding signal [5] was 1.04 fold enrichment (6-mer frequency, TF over GST control) and the binding signal [6] was 1.09 fold enrichment (6-mer frequency, TF over GST control). For the same sequence, the binding signal [7] was 1.06 fold enrichment (6-mer frequency, TF over GST control), the binding signal [8] was 1.14 fold enrichment (6-mer frequency, TF over GST control) and the binding signal [9] was 1.2 fold enrichment (6-mer frequency, TF over GST control).
